Data published in PubChem BioAssay AID624405 (Broad Institute, 2012).
In all, about 1,900 compounds went through this assay and about 250 (13%) were called active. Inconclusive results (about 4%) are left out.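 How the source made its calls: active means fitted curve reaches 40% rescue activity at or below the top valid dose, in every test run; inconclusive means test runs disagree, some active and some inactive; inactive means every run misses the threshold or moves the wrong way.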 The list is a sample of the results. Measured potencies and affinities stand elsewhere.

Assay: suppressors of statin myotoxicity in myotubes, dose response, cell-based, C2C12 myotubes, ATP luminescence, cherry pick (AID 624405);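 further: myotubes are challenged with simvastatin at 10 µM to lower ATP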
Conditions: C2C12 myotubes + simvastatin, 48 h, scaled: DMSO wells 0, geranylgeraniol wells 100; series mostly up to 19.5 µM

| SMILES | outcome |
| --- | --- |
| COc1cc(C)c(C(C)C)cc1S(=O)(=O)NCCCn1ccnc1 | inactive |
| COC(=O)c1sc(S(=O)(=O)Nc2ccc3cn[nH]c3c2)c(C(=O)OC)c1C | inactive |
| C[C@H](CO)N1C[C@H](C)[C@H](CN(C)S(=O)(=O)c2ccccc2)OCCCC[C@H](C)Oc2ccc(NS(C)(=O)=O)cc2C1=O | inactive |
| COc1ccc(-n2c(SCC(=O)N3CCCCC3)nc(O)cc2=O)cc1 | inactive |
| CCOC(=O)N1CCN(C(=O)C2CC(c3ccccc3OC)=NO2)CC1 (stereo unspecified) | inactive |
| COc1cc2oc3ccccc3c2cc1N(CC(=O)N1CCCCC1)S(=O)(=O)c1ccc(C)cc1 | inactive |
| Cn1ncc(Cl)c1C(=O)Nc1cccnc1 | inactive |
| O=C(O)C1CCCCC1C(=O)Nc1ccccn1 (stereo unspecified) | inactive |
| CCCCCCC(=O)N1CCN(c2cc3c(cc2F)c(=O)c(C(=O)O)cn3CC)CC1 | inactive |
| CC1CCN(C(=O)c2cc(F)c(F)cc2Cl)CC1 | inactive |
| CCOc1ccccc1Nc1nc(N)nc(Cl)c1CC | inactive |
| O=C(NCc1cccnc1)C1CC(=O)N(CCc2ccccc2)C1 (stereo unspecified) | inactive |
| CCOC(=O)N1CCN(c2c(N3CCN(c4cc(C)ccc4C)CC3)c(=O)c2=O)CC1 | inactive |
| C[C@H]1CN([C@@H](C)CO)C(=O)c2cccc(NS(=O)(=O)c3cccs3)c2O[C@@H]1CN(C)Cc1ccc(Oc2ccccc2)cc1 | inactive |
| C[C@H](CO)N1C[C@H](C)[C@@H](CN(C)Cc2ccc3c(c2)OCO3)Oc2ccc(NS(=O)(=O)c3ccc(F)cc3)cc2CC1=O | inactive |
| COc1ccc(OC)c(CNC(=O)C2CCCN(c3nc4ccccc4o3)C2)c1 (stereo unspecified) | inactive |
| CCCS(=O)(=O)N1CCCC(C(=O)N2CCN(c3ccccc3)CC2)C1 (stereo unspecified) | inactive |
| CN(C)c1nc(Oc2ccc(C(=O)OCC(=O)Nc3ccccc3)cc2)nc(N(C)C)n1 | inactive |
| COc1ccc(C#Cc2ccc3c(c2)O[C@H](CN(C)C(=O)Nc2cccc(OC)c2)[C@@H](C)CN([C@H](C)CO)S3(=O)=O)cc1 | inactive |
| C[C@H](CO)N1C[C@H](C)[C@H](CN(C)C(=O)Cc2ccccc2)OCCCC[C@H](C)Oc2ccc(NC(=O)Nc3ccc(C(F)(F)F)cc3)cc2C1=O | inactive |
| Cc1csc2nc(CNC(=O)c3cccc(C(F)(F)F)c3)cn12 | inactive |

| SMILES | outcome |
| --- | --- |
| O=C(NCC(=O)N(Cc1cccs1)C(C(=O)NC1CCCCC1)c1cccnc1)c1ccco1 (stereo unspecified) | inactive |
| O=C(Nc1ccccc1Cl)N1C[C@H]2[C@@H](c3ccccc31)[C@@H](CO)N2Cc1ccccc1 | inactive |
| COc1ccc(N2C(=O)CSC23C(=O)Nc2ccccc23)cc1 (stereo unspecified) | inactive |
| C[C@@H]1CCCCO[C@H](CN(C)S(=O)(=O)c2ccc(Cl)cc2)[C@H](C)CN([C@H](C)CO)C(=O)c2cc(NS(C)(=O)=O)ccc2O1 | inactive |
| C[C@H](CO)N1C[C@H](C)[C@@H](CN(C)Cc2ccc(C(F)(F)F)cc2)Oc2ccc(NC(=O)C3CCCCC3)cc2CC1=O | inactive |
| N#Cc1ccc(C(=O)NCC(c2ccco2)N2CCCCC2)cc1 (stereo unspecified) | inactive |
| CC(C)(C)n1nnnc1C(c1cccnc1)N1CCN(c2ccccc2F)CC1 (stereo unspecified) | inactive |
| CCOC(=O)c1sc(NCC2CCCO2)nc1C (stereo unspecified) | inactive |
| Cc1noc(C)c1S(=O)(=O)Nc1cccc2c1O[C@@H](CN(C)S(C)(=O)=O)[C@@H](C)CN([C@H](C)CO)C2=O | inactive |
| C[C@@H]1CN([C@@H](C)CO)C(=O)c2cccc(NC(=O)c3ccc(-c4nccs4)cc3)c2O[C@@H]1CN(C)Cc1ccc(C(F)(F)F)cc1 | inactive |
| CC(C)(C)C(=O)Nc1ccc(C(=O)NCc2cccnc2)cc1 | inactive |
| COc1cc(OC)cc(C(=O)NCc2cccnc2)c1 | inactive |
| CCOC(=O)c1nnc(-c2ccc(C)cc2)nc1Sc1ccc(Cl)cc1 | inactive |
| COc1cnc(N(C)C)nc1Sc1ccc(Cl)cc1 | inactive |
| COc1ccc(S(=O)(=O)Nc2ccc3c(c2)C(=O)N([C@@H](C)CO)C[C@@H](C)[C@H](CN(C)S(=O)(=O)c2ccc(F)cc2)OCCCC[C@@H](C)O3)cc1 | inactive |
| COc1ccc(C(=O)c2nc3c(n2O)CCCC3)cc1OC | inactive |
| Cc1ccc2nc(-c3cccc(NC(=O)c4ccc5c(c4)OCCO5)c3)oc2c1 | inactive |
| Cc1ccc(-c2csc(-c3c[nH]c4ccccc34)n2)cc1 | inactive |
| COc1ccc(-c2noc(CCCC(=O)NCCc3ccccc3)n2)cc1OC | inactive |
| CC(C)NC(=O)N(C)C[C@@H]1Oc2ccc(NC(=O)Nc3cccc4ccccc34)cc2CC(=O)N([C@@H](C)CO)C[C@@H]1C | inactive |
| O=C(NCC(=O)N(Cc1ccccc1)C(C(=O)NC1CCCCC1)c1ccco1)c1ccco1 (stereo unspecified) | inactive |

| SMILES | outcome |
| --- | --- |
| COc1ccc(CNC(=O)C2CCCN(S(=O)(=O)c3ccc4c(c3)CCCN4C(C)=O)C2)cc1 (stereo unspecified) | inactive |
| COc1ccc(CNS(=O)(=O)c2ccc3c(c2)CCN3C(=O)C2CCC2)cc1 | inactive |
| C[C@@H]1CCCCO[C@@H](CN(C)S(=O)(=O)c2ccc(Cl)cc2)[C@H](C)CN([C@@H](C)CO)C(=O)c2cc(NS(C)(=O)=O)ccc2O1 | inactive |
| CC(C)COc1nc2ccccc2c(=O)n1OCC(=O)O | inactive |
| CC(C)C#Cc1ccc2c(c1)O[C@@H](CN(C)C(=O)C1CCC1)[C@@H](C)CN([C@@H](C)CO)S2(=O)=O | inactive |
| NNC(=O)c1nn(-c2ccc(Cl)cc2)cc1O | inactive |
| COc1ccc(-n2cnc3cc(NCc4cccs4)ccc32)cc1 | inactive |
| C[C@H](CO)N1C[C@H](C)[C@@H](CN(C)Cc2ccc(Cl)c(Cl)c2)Oc2ccc(NC(=O)CCC(F)(F)F)cc2CC1=O | inactive |
| Cc1ccc(S(=O)(=O)n2nc(-c3ccco3)nc2SCc2ccccc2)cc1 | inactive |
| O=S(=O)(NCC1CCN(S(=O)(=O)c2ccccc2)CC1)c1ccccc1 | inactive |
| CCOC(=O)[C@H]1[C@H]2COc3ccc(Cl)cc3[C@@H]2N2C(=O)c3ccccc3NC(=O)[C@@]12C | inactive |
| Cc1nc2ccc(S(=O)(=O)NCC(=O)N3CCCC(C)C3)cc2s1 (stereo unspecified) | inactive |
| O=C(CNS(=O)(=O)c1ccc(Br)s1)N1CCN(c2ncccn2)CC1 | inactive |
| C[C@H]1CN([C@@H](C)CO)C(=O)Cc2cc(NC(=O)CCC(F)(F)F)ccc2O[C@@H]1CN(C)Cc1ccc(Oc2ccccc2)cc1 | inactive |
| COc1ccc(CNC(=O)CCOc2ccc(C(C)(C)C)cc2)cc1 | inactive |
| COc1ccc(CCNC(=O)c2ccc(N3CCCC3=O)cc2)cc1 | inactive |
| Cc1ccc(Cl)cc1NC(=O)COC(=O)CC1CC2CCC1C2 (stereo unspecified) | inactive |
| COc1cccc(S(=O)(=O)N(C)C[C@H]2OCc3ccccc3-c3c(n(C)c4ccccc34)C(=O)N([C@H](C)CO)C[C@H]2C)c1 | inactive |
| COc1ccc(CN(C)C[C@@H]2Oc3ccc(NS(=O)(=O)c4ccccc4)cc3CC(=O)N([C@H](C)CO)C[C@H]2C)cc1 | inactive |
| CCOC(=O)N1CCN(c2ccccc2O)CC1 | inactive |
| CCOC(=O)N1CCN(C2CC(=O)N(c3ccc(Oc4ccccc4)cc3)C2=O)CC1 (stereo unspecified) | inactive |

| SMILES | outcome |
| --- | --- |
| C[C@@H]1CN([C@H](C)CO)C(=O)c2cc(NS(C)(=O)=O)ccc2O[C@@H](C)CCCCO[C@@H]1CN(C)Cc1ccc(Cl)c(Cl)c1 | inactive |
| COc1ccc(C(=O)N2C[C@H]3[C@@H](c4ccccc42)[C@@H](CO)N3Cc2ccccc2)cc1 | inactive |
| CCN(CC)c1nc(C#N)cc(-c2ccc(OC)cc2)n1 | inactive |
| C[C@H](CO)N1C[C@H](C)[C@@H](CN(C)C(=O)Nc2ccccc2)Oc2ncc(C#CC3CCCC3)cc2C1=O | inactive |
| C[C@H](CO)N1C[C@H](C)[C@@H](CN(C)C(=O)Nc2cccc3ccccc23)OCCCC[C@H](C)Oc2ccc(NC(=O)Nc3ccc4c(c3)OCO4)cc2C1=O | inactive |
| Cc1ccc(S(=O)(=O)Nc2ccc3c(c2)C(=O)N([C@H](C)CO)C[C@@H](C)[C@H](CN(C)Cc2ccc(Cl)c(Cl)c2)O3)cc1 | inactive |
| CCOC(=O)C1=C(C)Nc2ccccc2N=C1NC(=O)c1cccc(S(=O)(=O)N(C)C)c1 | inactive |
| COc1ccc(C(=O)N2C[C@@H]3[C@H](c4ccccc42)[C@H](CO)N3Cc2ccccc2)cc1 | inactive |
| COC(=O)C1(C(=O)OC)NOC2C(=O)N(c3ccc(Cl)cc3Cl)C(=O)C21 (stereo unspecified) | inactive |
| C[C@@H](NC(=O)C[C@@H]1CC[C@@H]2[C@H](COC[C@H](O)CN2Cc2ccc(C(F)(F)F)cc2)O1)c1ccccc1 | inactive |
| COc1ccc(S(=O)(=O)Nc2ccc3c(c2)C(=O)N([C@H](C)CO)C[C@H](C)[C@H](CN(C)S(=O)(=O)c2ccc(F)cc2)OCCCC[C@H](C)O3)cc1 | inactive |
| CCC(C)(CCNC(=O)Cc1ccccc1)c1ccccc1OC (stereo unspecified) | inactive |
| C[C@H]1CN([C@@H](C)CO)C(=O)Cc2cc(NC(=O)CCCCCC(=O)Nc3ccccc3N)ccc2O[C@@H]1CN(C)Cc1ccc(-c2ccccc2)cc1 | inactive |
| C[C@H](CO)N1C[C@H](C)[C@@H](CN(C)Cc2ccc(-c3ccccc3)cc2)Oc2ccc(NC(=O)CCCCCC(=O)Nc3ccccc3N)cc2CC1=O | inactive |
| C[C@H](CO)N1C[C@H](C)[C@@H](CN(C)Cc2ccc(-c3ccccc3)cc2)Oc2ccc(NC(=O)Cc3ccccc3)cc2CC1=O | inactive |
| Cc1noc(C)c1S(=O)(=O)Nc1ccc2c(c1)C(=O)N([C@@H](C)CO)C[C@@H](C)[C@@H](CN(C)S(=O)(=O)c1ccc(Cl)cc1)OCCCC[C@H](C)O2 | inactive |
| c1ccc2c(c1)CNC1(CCCCC1)C2 | inactive |
| COc1ccc(S(=O)(=O)Nc2ccc3c(c2)C(=O)N([C@@H](C)CO)C[C@@H](C)[C@@H](CN(C)C(=O)Nc2cccc4ccccc24)OCCCC[C@H](C)O3)cc1 | inactive |
